# VP16 counter – Gal4-VP16 reporter inhibition counter-screen. AID 2546. Potency, µM (highest dose often 53.6 µM), for inactives: at the top dose activity, negative = inhibition, most hits filed as inhibitors. 310,000 compounds, 3.5% hits. Drosophila S2 Gal4-VP16 UAS-luciferase, luminescence, 20 h;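 note: Gal4-VP16 expression switched on by copper sulfate through the metallothionein promoter; nearly all actives have a fitted effect of over 50% in size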
# DT40 TDP1 CPT – DT40-hTDP1 cell growth loss with CPT; Potency, µM (titrated, usually from 46.2 µM), without a hit: at the top dose activity change, negative = growth inhibition, actives largely listed as inhibitors; chicken DT40 Tdp1-/-;hTDP1 cells + 20 nM CPT, ATP luminescence, 48 h; 420,000 compounds, 12% hits; note: nearly all actives have a fitted effect of over 55% in size
#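 Chicken DT40 Tdp1-/- cells stably complemented with human TDP1 were seeded at 400 cells/well in medium containing 20 nM camptothecin, exposed to pin-transferred compounds, and grown at 37 °C for at least 48 hr. Viability was read as ATP luminescence.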
# DT40 TDP1 no CPT – qHTS for Inhibitors of human tyrosyl-DNA phosphodiesterase 1 (TDP1): qHTS in cells in absence of CPT; DT40 Tdp1-/- hTDP1 cells, no CPT, ATP luminescence, 48 h; 420,000 compounds, 15% hits; Potency, µM (top dose mostly 46.2 µM), for the others: at the highest dose activity change, negative = growth inhibition, most hits filed as inhibitors; note: nearly all actives have a fitted effect of over 55% in size
#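 Chicken DT40 Tdp1-/- cells complemented with human TDP1, screened without camptothecin (DMSO vehicle only), 400 cells/well. Compounds pin-transferred, cells incubated at 37 °C for at least 48 hr. Growth read as ATP-dependent luminescence (CellTiter-Glo, 30 min at RT).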
# ELG1 repair inh – blocks ELG1-dependent DNA repair in HEK293T cells; HEK293T ELG1-luciferase reporter, luminescence, 16 h; DNA damage induced by 5-fluorouridine; Potency, µM (top dose mostly 46.1 µM), for the others: at the highest dose activity change, negative = inhibition, actives largely listed as inhibitors; 330,000 compounds, 2.3% hits; AID 504467; note: nearly all actives have a fitted effect of over 55% in size
#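 Cells (2,000 per well) received 5-fluorouridine plus test compound or DMSO and were incubated 16 hr at 37 °C, 5% CO2. Luciferase activity was read by luminescence 30 min after ONE-Glo addition; signal suppression marked inhibition of damage-induced ELG1 function.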
# 12-LOX inh – ALOX12 (human) lipoxygenase inhibition | 580,000 compounds, 1.1% hits | P18054 | AID 1671190 | purified 12hLO, xylenol orange hydroperoxide absorbance | Potency, µM (doses to about 108 µM), for the others: at the highest dose activity change, negative = inhibition, hits mostly inhibitors
#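 Purified human 12hLO (150 nM final) in 25 mM Hepes, 0.01% Triton X-100, pH 7.0 was preincubated 15 min at room temperature with compound. Then 40 uM arachidonic acid was added, 30 min. Hydroperoxide was read by Fe-XO absorbance ratio 573/405 nm.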
# RORg inh – blocks mouse ROR gamma transcriptional activity. P51450. Drosophila S2 Gal4-RORgamma UAS-luciferase reporter, 20 h. Potency, µM (titrated, usually from 53.6 µM), for the others: at the highest dose activity change, negative = inhibition, actives largely listed as inhibitors. 310,000 compounds, 5.4% hits; note: nearly all actives have a fitted effect of over 60% in size
# Target sequence (P51450 whole entry, looked up, the tested form may be a part): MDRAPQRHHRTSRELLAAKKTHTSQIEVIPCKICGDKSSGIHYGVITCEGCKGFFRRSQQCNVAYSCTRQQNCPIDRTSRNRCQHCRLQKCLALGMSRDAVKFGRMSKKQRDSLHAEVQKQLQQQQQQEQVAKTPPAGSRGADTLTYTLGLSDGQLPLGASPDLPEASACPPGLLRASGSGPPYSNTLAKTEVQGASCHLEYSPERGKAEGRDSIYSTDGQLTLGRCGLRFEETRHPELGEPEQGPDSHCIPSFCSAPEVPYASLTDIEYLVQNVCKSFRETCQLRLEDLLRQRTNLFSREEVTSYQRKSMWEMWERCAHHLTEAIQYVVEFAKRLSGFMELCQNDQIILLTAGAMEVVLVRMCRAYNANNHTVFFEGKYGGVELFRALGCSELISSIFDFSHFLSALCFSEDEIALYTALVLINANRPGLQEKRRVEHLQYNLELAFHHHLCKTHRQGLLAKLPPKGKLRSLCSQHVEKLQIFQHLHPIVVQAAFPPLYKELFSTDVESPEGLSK
#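 Luminescence from a UAS-regulated Photinus luciferase reporter in stably transfected Drosophila Schneider cells is measured; decreased signal marks ROR gamma inhibition. Fusion expression is induced by 700 uM copper sulfate for 20 hr.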
# Starred values were filed as active, the others as inactive; ? = inconclusive; nt = no result shown; ! = not confirmed by another sample; [ ] = another dose, or the depositor's remark. Compounds with a hit are over-represented: about 15% of the library has one in this group of screens. Calls come from the whole dose curve; as a rule, active = well fitted curve in the direction sought with a large enough effect; inconclusive = small, poorly fitted or top-dose-only effect, or another doubt; inactive = no such curve, though single readings can be large; an effect the other way counts as inactive or inconclusive. % is set by controls: 0 for no effect and ±100 for the full control effect; potency is the fitted concentration of half-maximal effect.
SMILES,VP16 counter,DT40 TDP1 CPT,DT40 TDP1 no CPT,ELG1 repair inh,12-LOX inh,RORg inh
CC(C)(C)OC(=O)N1CCC(c2c(C(=O)NCCc3ccccc3)cnn2-c2ccc(F)cc2)CC1,nt,?,16µM*,nt,1%,nt
Cc1ccc(NC(=O)Cn2c(=O)c3c(ncn3Cc3ccccc3)n(Cc3ccccc3)c2=O)c(F)c1,nt,nt,nt,nt,-37%,nt
CC(C)Oc1cccc(C2CC(=O)Nc3cc4c(cc32)OCO4)c1 (centres undefined),nt,2.6µM*,2.6µM*,nt,?,nt
CCCCCCCCOc1ccc(OC(=O)c2ccncc2)cc1,nt,nt,nt,nt,20%,nt
COc1ccc(/C=C/C(=O)OCC(=O)NCCc2ccccc2)c(OC)c1,nt,?,21µM*,?,-3%,nt
COc1cc(-c2nc3cnccn3c2NC(C)(C)CC(C)(C)C)ccc1O,-1%,?,?,-29%,?,0%
CC(=O)N(C1CCOCC1)C1CCN(C(=O)NCc2ccc(OC(F)(F)F)cc2)CC1,nt,nt,nt,nt,29%,nt
O=C(Cc1ccncc1)N1CC(F)(F)C[C@H]1c1nc(C2CC2)no1,nt,nt,nt,nt,19%,nt
Nc1nccnc1C(=O)NCc1ccc(Oc2ccc(F)cc2)cc1,nt,nt,nt,nt,-3%,nt
CCc1ccc(NC(=O)Cn2nc3n(c2=O)CCCCC3)cc1,nt,nt,nt,nt,-4%,nt
O=C(CCNS(=O)(=O)c1cccc2nonc12)N1CCN(c2cccc(Cl)c2)CC1,-14%,?,12µM*,?,0%,?
C/C(=N\NC(=O)C(N)=O)c1cccc([N+](=O)[O-])c1,-4%,-29%,4%,-4%,0%,0%
CCOC(=O)C1(CCOc2ccccc2)CCN(CC=C(C)C)CC1,-3%,?,?,?,10%,-13%
Cc1cccc(NC(=O)c2ccc(S(=O)(=O)N3CCCCCC3)cc2)n1,nt,-4%,13µM*,?,8%,nt
O=C(O)c1cc(-c2ccc(/C=C3\NC(=O)N(c4ccc(Cl)cc4)C3=O)o2)ccc1Cl,3%,-7%,-11%,6%,?,-23%
COc1cc(CCC(=O)N2CC(c3noc(C4CCCN4C(C)=O)n3)C2)on1 (centres undefined),nt,nt,nt,nt,8%,nt
Cc1ccc(-c2cn3c(n2)sc2cc(C(=O)NCCCN4CCCCCC4)ccc23)cc1,nt,1.6µM*,1.6µM*,nt,?,nt
CCc1noc(-c2cn(C3CCN(C(=O)c4sccc4C)C3)nn2)n1 (centres undefined),nt,nt,nt,nt,45µM*,nt
C=CCN(C1CCCCC1)S(=O)(=O)c1ccc2c(c1)oc(=O)n2C,3%,8.2µM*,?,7%,3%[57.4 µM],-18%
O=C1[C@H](Cc2ccccc2)NCC=CC[C@@H](c2ccc(Cl)cc2)N1Cc1ccccc1,nt,?,10µM*,nt,?,nt
COc1cccc(C2C(C#N)=C(N)OC(C(C)(C)C)=C2C#N)c1 (centres undefined),-7%,?,?,14%,?,-2%
Cc1cc(C)cc(NC(=O)CCc2c(C)nc3c(c2C)c(=O)n(C)c(=O)n3C)c1,nt,?,16µM*,nt,-18%,nt
CC(C)c1ccccc1NC(=O)Nc1ccc2c(c1)OCO2,25%,16µM*,-20%,19%,-13%,24%
COc1cccc(N2CCN(C(=O)CC(NC(=O)c3ccccc3)c3ccccc3)CC2)c1 (centres undefined),nt,-20%,-30%,-5%,-12%,nt
CCC(=O)NC(=S)Nc1ccc(NC(=O)c2ccc(Br)o2)cc1,9%,-10%,?,?,-8%,11µM*
SMILES,VP16 counter,DT40 TDP1 CPT,DT40 TDP1 no CPT,ELG1 repair inh,12-LOX inh,RORg inh
CN(C)CCCn1c(=O)n(CCc2ccccc2)c(=O)c2c3c(sc21)CCCCC3,-17%,?,23µM*,3%,137%,-11%
COc1cc(OC)c2cc(C(=O)N/N=C/c3cccc(OC)c3O)[nH]c2c1,4.5µM*,15µM*,6.5µM*,?,-2%,2.2µM*
COc1ccccc1-c1cncnc1Nc1ccccc1,5%,?,-5%,nt,40µM*,-22%
C=CCNc1nc(C(=O)OCC(=O)NCC(=O)Nc2c(C)cccc2C)cs1,nt,nt,nt,nt,-17%,nt
CCC(=O)N1N=C(c2cccs2)CC1c1ccc(OC)cc1 (centres undefined),1%,11%,-9%,21%,0%,2%
CCOC(=O)C1CCCN(C(=O)c2ccc3nc(-c4ccccc4)c(-c4ccccc4)nc3c2)C1 (centres undefined),-7%,?,21µM*,-15%,9%,12%
Cc1cccc(NC(=O)c2sc3nc(C)nc(N4CCOCC4)c3c2C)c1,nt,-29%,?,nt,-8%,nt
Nc1nonc1-n1nnc(C(=O)N/N=C/c2ccoc2)c1CSc1ccccc1,?,-14%,-10%,5%,nt,16µM*
CC1CCCCC1NC(=O)CN1C(=O)CSc2cc(S(=O)(=O)N3CCCCCC3)ccc21 (centres undefined),-9%,?,21µM*,?,-6%,7%
N#C/C(=N\Nc1ccc([N+](=O)[O-])cc1)C(N)=S,13µM*,?,23µM*,?,25µM*,?
CCN(Cc1ccccc1)C(=O)CCc1c(C)nc2c(c(C)nn2-c2ccc(C)c(C)c2)c1C,nt,4%,15%,nt,-2%,nt
Nc1cc(S(=O)(=O)N2CCCCC2)ccc1Oc1ccccc1,?,?,10µM*,?,-5%,31%
Cc1n(Cc2ccccc2)c2cc([N+](=O)[O-])ccc2[n+]1Cc1ccccc1,-1%,?,21µM*,-8%,-7%,-19%
Cc1cc(C(=O)N2C[C@@H](Oc3cccnc3)C[C@H]2C(=O)N2CCOCC2)n(C)n1,nt,nt,nt,nt,-3%,nt
CCCCCn1nc(C(=O)N2CCc3ccccc32)c2ccccc2c1=O,nt,?,?,11µM*,-8%,nt
COc1cccc(-c2ncc3ccccc3c2COC(=O)N2CCOCC2)c1,nt,?,?,?,4%,nt
COc1cccc(CCNC(=O)C(=O)NCc2n[nH]c(=O)c3ccccc23)c1,nt,nt,nt,nt,-41%,nt
COCCCN=C1NN=C(c2cc(C)n(-c3ccccc3F)c2C)CS1,-28%,16µM*,8.2µM*,?,-16%,-2%
Cn1ncc2cc(NC(=S)NC(=O)c3ccccc3)ccc21,?,?,?,?,?,10µM*
CCc1ccc(C(=O)N2CCC(Cc3nc(-c4cnccn4)no3)CC2)cc1,nt,nt,nt,nt,10%,nt
COc1ccc(CNC(=O)CCC(=O)N2CC3CCCN3c3ccccc32)c(OC)c1 (centres undefined),nt,18µM*,21µM*,nt,-23%,nt
